Data on 40 molecules can be found in PubChem BioAssay (NCATS).

SMILES strings stand for the structures. Values joined by “and” are separate entries in the source; they are usually repeats but may differ in a detail not shown here. Equal values may be shown once. Inconclusive results are not listed. Where a call stands in place of a potency, no number is given. More than one record can exist for a structure, and the calls need not agree. Active and inactive are the calls of the source. Calls follow the shape of the dose curve; as a rule, active = well fitted inhibition curve with a large enough effect; inconclusive = small, poorly fitted or top-dose-only effect; inactive = flat fitted curve, though single readings scatter.
Potency is read from the fitted curve at half-maximal effect.

The test system of the assay is MCC-26. The assay can be described thus: qHTS assay to identify novel small-molecules to repurpose for Merkel cell carcinoma treatment (AID 1296009). Also: nearly all actives have a fitted effect of over 60% in size. Conditions: MCC and control cell lines, CellTiter-Glo viability, 72 h; series mostly up to 46 µM. From the text: MCC is a rare and aggressive neuroendocrine skin cancer with limited treatment options. Approximately 80% of MCCs have the Merkel cell polyomavirus (MCPyV) DNA integrated into the host genome (virus-positive: VP-MCC) and viral oncogenes drive oncogenesis. The remaining MCCs are virus-negative (VN-MCC) and are caused by UV mutagenesis. To identify novel treatments for VP-MCC and/or VN-MCC we screened three VP-MCC cell lines (WAGA, MKL-1, MKL-2), three VN-MCC cell lines (MCC-13, MCC-26, UISO), and four immortalized, non-transformed control cell lines (HaCaT, HEK293T, CRL7250, NIH-3T3) against ~2,400 compounds in the NCGC Pharmaceutical Collection (NPC) and ~1,900 compounds in the Mechanism Interrogation PlatE (MiPE). Using cell viability as a readout (CellTiter-Glo assay) we found both overlapping and distinct drugs that can be repurposed for the treatment of VP-MCC and VN-MCC.
A high-throughput screen was conducted in 1536-well white flat bottom plates (Corning) on a Kalypsys robotic system. Cell lines WAGA, MKL-1, MKL-2, MCC-13, MCC-26, UISO, HaCaT, HEK293T, CRL7250, and NIH-3T3 were screened against 2 small molecule annotated drug libraries NPC and MIPE in dose response (8 and 11 pt. respectively) measuring cell viability after 72 hours of incubation. […] A 1,536 pintool (Kalypsys) was used to transfer 23 nL of compound in DMSO to the 1,536-well assay plates. After 72 hr incubation at 37 degree celsius, 2.5 uL of CellTiter-Glo (Promega) was dispensed into each well using a BiorapTR. Plates were incubated at room temperature for 10 min, transferred to a ViewLux (PerkinElmer) and the luminescence was recorded using an exposure time of 2 seconds. Relative luminescence units (RLUs) were normalized to in-plate controls (no cells as a positive (cytotoxicity) control, DMSO as negative control) and the normalized data was processed using NCATS in-house software.
For orientation: qHTS replaces the single test concentration by a dilution series.
With `CC#C[C@]1(O)CC[C@H]2[C@@H]3CCC4=CC(=O)CCC4=C3[C@@H](c3ccc(N(C)C)cc3)C[C@@]21C`, the Potency result is “inactive”.

Regarding `CC(C(=O)O)c1cccc(C(=O)c2ccccc2)c1` (stereo not given), the Potency entry was “inactive”.

On to `CC(C)NCC(O)c1ccc(O)c(O)c1` (stereo not given), for which the Potency entry is “inactive”. With `O=c1c(O)c(-c2ccc(O)c(O)c2)oc2cc(O)cc(O)c12`, the Potency entry is “inactive”. As to `COc1ccccc1OCCNCC(O)COc1cccc2[nH]c3ccccc3c12` (stereo not given), the Potency entry was “inactive”. Under `CC(C)(C)C(=O)Oc1ccc(S(=O)(=O)Nc2ccccc2C(=O)NCC(=O)O)cc1` stands “inactive”; under `NCCS(=O)(=O)O`, “inactive”; under `CC12CC3CC(C)(C1)CC(N)(C3)C2`, “inactive”. `O=C(c1ccc(F)cc1)C1CCN(CCn2c(=O)[nH]c3ccccc3c2=O)CC1`: the Potency entry is “inactive”. With `O=C(Nc1ccc([N+](=O)[O-])cc1Cl)c1cc(Cl)ccc1O`, the Potency entry is “inactive”. In the case of `CC1(C)O[C@H]2CC(=O)OC[C@]23[C@H]2CC[C@@]4(C)[C@H](c5ccoc5)OC(=O)[C@H]5O[C@]54[C@]2(C)C(=O)C[C@@H]13`, the Potency result was “inactive”. The entry for `NC(=O)NO` is “inactive and 10.5 µM (active)”; for `O=C(CCCN1CCC(O)(c2ccc(Cl)cc2)CC1)c1ccc(F)cc1` it is “inactive”; for `CS(=O)(=O)CCNCc1ccc(-c2ccc3ncnc(Nc4ccc(OCc5cccc(F)c5)c(Cl)c4)c3c2)o1` it is “inactive”.

In the case of `COc1ccc2c(c1)c(CC(=O)O)c(C)n2C(=O)c1ccc(Cl)cc1`, the Potency entry is “inactive”.

Consider `Cc1cnc(C(=O)NCCc2ccc(S(=O)(=O)NC(=O)NC3CCCCC3)cc2)cn1`, for which the Potency entry is “inactive”. The entry for `NCCc1cnc[nH]1` is “inactive”; for `NCCCCCC(=O)O` it is “inactive”; for `CN1C2CCC1CC(OC(=O)C(CO)c1ccccc1)C2` (stereo not given) it is “inactive”. Under `COc1cc2nc(N(C)CCCNC(=O)C3CCCO3)nc(N)c2cc1OC` (stereo not given) stands “inactive”.

On to `Nc1nc2c(ncn2COC(CO)CO)c(=O)[nH]1`, for which the Potency result was “inactive”. `Cn1cnc2c1c(=O)[nH]c(=O)n2C`: the Potency entry is “inactive”. Under `COc1ccccc1N1CCN(CC(O)COc2cccc3ccccc23)CC1` (stereo not given) stands “inactive”. Under `CC1COc2c(N3CCN(C)CC3)c(F)cc3c(=O)c(C(=O)O)cn1c23` (stereo not given) stands “inactive”.

Consider `COC(=O)Nc1nc2ccc(C(=O)c3cccs3)cc2[nH]1`, for which the Potency is 132 nM (active).

With `CN1CCC(=C2c3ccccc3C=Cc3ccccc32)CC1`, the Potency result was “inactive”. As for `COc1ccc2[nH]cc(CCNC(C)=O)c2c1`, the Potency result is “inactive”. As for `O=c1[nH]cc(F)c(=O)[nH]1`, the Potency entry is “inactive”. Under `O=C(c1ccc(OCCN2CCCCC2)cc1)c1c(-c2ccc(O)cc2)sc2cc(O)ccc12` stands “inactive”; under `NC12CC3CC(CC(C3)C1)C2`, “inactive”; under `CCC1(C)CC(=O)NC1=O` (stereo not given), “inactive”. The entry for `COc1nc(C)nc(Cl)c1NC1=NCCN1` is “inactive”. Consider `CN1CCN(C2=Nc3cc(Cl)ccc3Nc3ccccc32)CC1`, for which the Potency entry was “inactive”. The entry for `CN(C)C(=O)C(CCN1CCC(O)(c2ccc(Cl)cc2)CC1)(c1ccccc1)c1ccccc1` is “inactive”. The entry for `CN1CCC(=C2c3ccccc3CC(=O)c3sccc32)CC1` is “inactive”; for `CCCCc1oc2ccccc2c1C(=O)c1cc(I)c(OCCN(CC)CC)c(I)c1` it is “inactive”.

As for `CCOC(=O)C(C)(C)Oc1ccc(Cl)cc1`, the Potency entry is “inactive”. Regarding `CC(CCc1ccc(O)cc1)NCCc1ccc(O)c(O)c1` (stereo not given), the Potency result was “inactive”.

As for `OCCN(CCO)c1nc(N2CCCCC2)c2nc(N(CCO)CCO)nc(N3CCCCC3)c2n1`, the Potency result is “inactive”. Under `Fc1ccc([C@@H]2CCNC[C@H]2COc2ccc3c(c2)OCO3)cc1` stands “inactive”.
